This note sets out measurements from PubChem BioAssay.

Experiment [1] can be described thus: human hepatoma cell viability loss – ATP luminescence, cytotoxicity control for P. falciparum antimalarial project, primary screen (AID 2303;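 active = inhibition above 50%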;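 also: 0% = DMSO wells and 100% = digitonin-killed cells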). The settings on record: HepG2 viability, 24-48 h, at 10 µM, hits give high values.
Experiment [2] addresses L-lactate dehydrogenase (Plasmodium falciparum (isolate CDC / Honduras)) (UniProt Q27743). The experiment in a line: PfLDH activity inhibition – cell lysate, 3D7 strain, counter-screen for P. falciparum growth inhibition project (AID 2304).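 Also: 0% = vehicle and 100% = reference inhibitor.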 To be noted: P. falciparum 3D7 crude extract, LDH APAD/NBT absorbance; at 2 µM; hits give high values. (In general: Counterscreens check selectivity or assay interference.)

Experiment [3] can be described thus: inhibition of 3D7 malaria parasite growth – strain 3D7 (AID 2306).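 Also: 0% = DMSO wells and 100% = chloroquine plus artemisinin control wells.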 The settings on record: P. falciparum 3D7 erythrocytic growth, LDH absorbance, 72 h; at 2 µM; hits give high values.
Experiment [4] has as its target Calcium-dependent protein kinase 1 (Plasmodium falciparum (isolate 3D7)) (UniProt P62344). Briefly: PfCDPK1 kinase inhibitors, biochemical, TCAMS library (AID 1159585; cut-off not given, nearly all actives have IC50 up to about 0.98 µM;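 also: inhibitors leave more ATP so luminescence rises with inhibition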). The settings on record: recombinant PfCDPK1, Kinase-Glo ATP depletion luminescence. A general note: Kinase-Glo reads ATP consumption through a luciferase reaction.
The target of experiment [5] is Plasmodium falciparum protein kinase 6 (PK6, PF3D7_1337100) (UniProt Q8IDW1). Briefly: PfPK6 kinase inhibitors, biochemical, TCAMS library (AID 1159586). To be noted: recombinant PfPK6, Kinase-Glo ATP depletion luminescence.
The target in experiment [6] is Protein kinase 7 (PK7), Plasmodium falciparum 3D7 (PF3D7_0213400) (UniProt Q7YTF7). The experiment in a line: inhibition of Plasmodium PK7 catalytic activity – biochemical, TCAMS antimalarial set, Kinase-Glo luminescence (AID 1159587). The settings on record: recombinant PfPK7, Kinase-Glo ATP depletion luminescence.
Experiment [7] addresses Calcium-dependent protein kinase 4 (Plasmodium falciparum (isolate 3D7)) (UniProt Q8IBS5). Briefly: PfCDPK4 kinase inhibitors, biochemical, TCAMS library (AID 1159588; cut-off not given, nearly all actives have IC50 up to about 0.91 µM). The settings on record: recombinant PfCDPK4, Kinase-Glo ATP depletion luminescence.
Experiment [8] can be described thus: antimalarial activity against Dd2 strain (AID 2302;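 active = growth inhibition above 50% at the single 2 µM test dose, taken to imply half-maximal potency below 2 µM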;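 also: 0% = DMSO untreated growth and 100% = chloroquine plus artemisinin killed control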). The settings on record: P. falciparum Dd2 in RBCs, LDH growth readout, 72 h; at 2 µM; hits give high values.

Molecules are shown by their SMILES. Values without a mark were called inactive. For part of these data: Entries with a potency or affinity are not part of this list. Activity calls are given as the source filed them. Unless noted, no rule for the calls is given here.

Chain of Calcium-dependent protein kinase 4 (Plasmodium falciparum (isolate 3D7)) (Q8IBS5 whole entry, looked up): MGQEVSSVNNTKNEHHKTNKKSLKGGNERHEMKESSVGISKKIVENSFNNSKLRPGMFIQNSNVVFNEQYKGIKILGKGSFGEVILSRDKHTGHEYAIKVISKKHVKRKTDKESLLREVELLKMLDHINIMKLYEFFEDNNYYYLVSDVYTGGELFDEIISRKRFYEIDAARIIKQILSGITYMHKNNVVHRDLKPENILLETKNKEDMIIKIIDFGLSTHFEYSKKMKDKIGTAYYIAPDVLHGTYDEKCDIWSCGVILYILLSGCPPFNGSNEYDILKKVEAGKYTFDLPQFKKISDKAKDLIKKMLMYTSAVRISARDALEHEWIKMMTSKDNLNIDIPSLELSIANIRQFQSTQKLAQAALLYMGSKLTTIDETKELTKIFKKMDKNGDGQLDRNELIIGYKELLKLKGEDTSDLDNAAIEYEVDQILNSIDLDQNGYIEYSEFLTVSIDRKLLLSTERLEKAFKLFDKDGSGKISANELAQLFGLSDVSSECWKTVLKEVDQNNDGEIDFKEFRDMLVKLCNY
Chain of Calcium-dependent protein kinase 1 (Plasmodium falciparum (isolate 3D7)) (P62344 whole entry, looked up): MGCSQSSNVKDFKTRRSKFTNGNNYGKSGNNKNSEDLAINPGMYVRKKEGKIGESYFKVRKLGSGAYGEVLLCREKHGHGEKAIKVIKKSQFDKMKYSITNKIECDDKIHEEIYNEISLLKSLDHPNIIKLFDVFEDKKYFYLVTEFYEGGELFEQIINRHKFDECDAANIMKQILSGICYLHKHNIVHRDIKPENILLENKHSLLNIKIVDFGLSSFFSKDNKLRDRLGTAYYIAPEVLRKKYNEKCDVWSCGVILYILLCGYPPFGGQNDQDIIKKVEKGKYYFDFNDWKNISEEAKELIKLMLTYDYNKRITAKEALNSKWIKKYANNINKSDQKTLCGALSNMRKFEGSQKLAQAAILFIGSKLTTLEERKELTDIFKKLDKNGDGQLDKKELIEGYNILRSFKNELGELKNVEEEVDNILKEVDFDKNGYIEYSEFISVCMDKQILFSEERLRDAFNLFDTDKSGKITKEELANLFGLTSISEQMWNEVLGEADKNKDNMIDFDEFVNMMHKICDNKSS
Chain of L-lactate dehydrogenase (Plasmodium falciparum (isolate CDC / Honduras)) (Q27743 whole entry, looked up): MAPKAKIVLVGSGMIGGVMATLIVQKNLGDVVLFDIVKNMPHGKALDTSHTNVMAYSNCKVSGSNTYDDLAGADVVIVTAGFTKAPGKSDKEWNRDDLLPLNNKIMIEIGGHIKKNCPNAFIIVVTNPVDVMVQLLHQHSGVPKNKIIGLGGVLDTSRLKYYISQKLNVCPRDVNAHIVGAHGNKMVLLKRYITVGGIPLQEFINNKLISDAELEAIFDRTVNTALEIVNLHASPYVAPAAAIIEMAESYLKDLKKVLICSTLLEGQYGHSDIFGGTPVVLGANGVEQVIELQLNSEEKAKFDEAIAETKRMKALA
Chain of Plasmodium falciparum protein kinase 6 (PK6, PF3D7_1337100) (Q8IDW1 1-305): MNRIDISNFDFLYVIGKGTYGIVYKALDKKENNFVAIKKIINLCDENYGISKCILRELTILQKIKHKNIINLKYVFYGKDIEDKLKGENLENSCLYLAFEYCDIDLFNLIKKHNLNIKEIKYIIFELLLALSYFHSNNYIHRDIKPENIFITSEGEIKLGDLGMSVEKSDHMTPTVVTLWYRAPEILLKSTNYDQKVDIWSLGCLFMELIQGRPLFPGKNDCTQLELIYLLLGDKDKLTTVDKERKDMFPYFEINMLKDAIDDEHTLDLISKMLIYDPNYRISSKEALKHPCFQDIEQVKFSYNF
Chain of Protein kinase 7 (PK7), Plasmodium falciparum 3D7 (PF3D7_0213400) (Q7YTF7 1-343): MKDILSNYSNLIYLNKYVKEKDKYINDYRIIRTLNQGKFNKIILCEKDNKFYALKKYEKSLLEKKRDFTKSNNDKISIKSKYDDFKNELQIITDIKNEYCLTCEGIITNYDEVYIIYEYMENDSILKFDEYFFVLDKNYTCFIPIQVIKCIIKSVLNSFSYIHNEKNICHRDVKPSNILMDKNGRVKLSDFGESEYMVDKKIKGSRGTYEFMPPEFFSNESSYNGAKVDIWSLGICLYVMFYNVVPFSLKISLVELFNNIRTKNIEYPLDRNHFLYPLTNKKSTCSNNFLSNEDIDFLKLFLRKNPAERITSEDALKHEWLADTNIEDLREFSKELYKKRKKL

In the case of `O=C(Nc1cccc(-c2nn3ccccc3c2-c2ccnc(Nc3cccc(F)c3)n2)c1)C1CCCCC1`, the inhibition (usually the relative decrease from the control value, in per cent) in experiment [1] is 44%; in experiment [2], 3%. The growth inhibition in experiment [3] was 85% (active). Moreover, the outcome in experiment [4], in experiment [5], in experiment [6] and in experiment [7] was inactive.
For `O=[N+]([O-])c1ccc(-n2nc(-c3cccnc3)n(Cc3ccco3)c2=S)c(Cl)c1`, the inhibition is 13% in experiment [1] and -1% in experiment [2]. Also, the growth inhibition in experiment [3] was 95% (active). Moreover, the outcome in experiment [4], in experiment [5], in experiment [6] and in experiment [7] was inactive.
Take `O=C(CN1C(=O)CC1S(=O)(=O)Cc1ccco1)NCCCCCCc1ccc(F)cc1` (stereo unspecified): the inhibition in experiment [1] is -2%; in experiment [2] it was -4%. Further, in experiment [3], the growth inhibition is 95% (active). In addition, the outcome in experiment [4], in experiment [5], in experiment [6] and in experiment [7] was inactive.
For the compound `COc1cc(CCNCC(O)c2ccc([N+](=O)[O-])c(OCc3ccccc3)c2)cc(OC)c1OC` (stereo unspecified), the values for the inhibition in experiment [1] and in experiment [2] were 11% and -3%, respectively. Also, the growth inhibition in experiment [3] is 98% (active). In addition, the result in experiment [4], in experiment [5], in experiment [6] and in experiment [7] was inactive.
For the compound `CC(CC1CCCCC1)NCc1ccccc1OCCC(=O)N1CCCC1C(N)=O` (stereo unspecified), the inhibition in experiment [1] is 5%; in experiment [2] it was 8%. The growth inhibition in experiment [3] is 97% (active). In addition, the result in experiment [4], in experiment [5], in experiment [6] and in experiment [7] was inactive.
For `COc1cc2ncnc(Nc3ccc(OC(F)(F)c4ccccc4)cc3)c2cc1OC`, the inhibition in experiment [1] is 14%; in experiment [2] it was 2%. Besides, the growth inhibition in experiment [3] is 91% (active). Besides, the result in experiment [4], in experiment [5], in experiment [6] and in experiment [7] was inactive.
As for `COc1cc(Cc2cnc(N)nc2N)ccc1OCc1csc(-c2ccc(Cl)cc2)n1`, the inhibition is 39% in experiment [1] and 2% in experiment [2]. In experiment [3], the growth inhibition is 93% (active). The result in experiment [4], in experiment [5], in experiment [6] and in experiment [7] was inactive.
Turning to `CC(=O)Nc1cccc(Nc2c3ccccc3nc3ccccc23)c1`, the inhibition was 31% in experiment [1] and 5% in experiment [2]. For the same compound, in experiment [3], the growth inhibition was 82% (active). The result in experiment [4], in experiment [5], in experiment [6] and in experiment [7] was inactive.
Consider `CN(C)Cc1cccc(-c2ccc(NC(=O)c3ccc4c(=O)n(Cc5cnn(C)c5)cnc4c3)cc2)c1`, for which the inhibition in experiment [1] is 12%; in experiment [2] it was 2%. In addition, the growth inhibition in experiment [3] is 80% (active). Further, the outcome in experiment [4], in experiment [5], in experiment [6] and in experiment [7] was inactive.
For the compound `CC(Sc1n[nH]c(-c2ccccc2Br)n1)C(=O)Nc1ccc(F)cc1` (stereo unspecified), the inhibition in experiment [1] was -7%; in experiment [2], 1%. Besides, the growth inhibition in experiment [3] was 90% (active). Further, the result in experiment [4], in experiment [5], in experiment [6] and in experiment [7] was inactive.
Turning to `COc1ccc(CNC(=O)Nc2cccc(-c3csc(N=C(N)N)n3)c2)cc1`, the inhibition was 8% in experiment [1] and 1% in experiment [2]. The growth inhibition in experiment [3] is 80% (active). For the same compound, the outcome in experiment [4], in experiment [5], in experiment [6] and in experiment [7] was inactive.
As to `O=C(O)CCc1ccc(-c2c[nH]c3ncc(-c4ccc5ncccc5c4)cc23)cc1`, the figures for the inhibition in experiment [1] and in experiment [2] were 30% and -3%, respectively. The growth inhibition in experiment [3] was 88% (active). In addition, the result in experiment [4], in experiment [5], in experiment [6] and in experiment [7] was inactive.
As for `CCS(=O)(=O)c1ccc(/C(=N/OC)c2ccc[nH]2)cc1`, the inhibition in experiment [1] was -6%; in experiment [2], -2%. Moreover, the growth inhibition in experiment [3] was 85% (active). Moreover, the result in experiment [4], in experiment [5], in experiment [6] and in experiment [7] was inactive.
For `O=C(NCCCCN1CCC(c2ccc3c(c2OCCCO)CCCC3)CC1)c1ccc(-c2ccc(C(F)(F)F)cc2)c(CO)c1`, the inhibition in experiment [1] was 66% (active); in experiment [2], 4%. Besides, the growth inhibition in experiment [3] is 95% (active). The outcome in experiment [4], in experiment [5], in experiment [6] and in experiment [7] was inactive.
With `Cc1nc(Nc2ccc(F)cc2)nc(N2CCc3ccccc3[C@@H]2C)c1C`, the inhibition in experiment [1] was 12%; in experiment [2] it was -3%. Also, the growth inhibition in experiment [3] was 92% (active). Moreover, the outcome in experiment [4], in experiment [5], in experiment [6] and in experiment [7] was inactive.
On to `CN1CCC(N2CCN(C(=O)c3cccc(-c4cccc(-c5nc6ccccc6[nH]5)c4)c3)CC2)CC1`, for which the inhibition in experiment [1] was 10%; in experiment [2], 3%. Also, the growth inhibition in experiment [3] was 100% (active). Also, the outcome in experiment [4], in experiment [5], in experiment [6] and in experiment [7] was inactive.
As for `Cc1ccccc1Oc1ccc(Nc2ccnc(Nc3cccc(C(N)=O)c3)n2)cc1C(F)(F)F`, the inhibition was 9% in experiment [1] and -1% in experiment [2]. In addition, the growth inhibition in experiment [3] is 81% (active). In addition, the outcome in experiment [4], in experiment [5], in experiment [6] and in experiment [7] was inactive.
Turning to `N=C1SC(=Cc2cn[nH]c2-c2ccc(F)cc2)C(=O)N1c1nccs1`, the inhibition was 28% in experiment [1] and -3% in experiment [2]. Moreover, the growth inhibition in experiment [3] is 91% (active). In addition, the outcome in experiment [4], in experiment [5], in experiment [6] and in experiment [7] was inactive.
With `CC(C)C(=O)NC(NC(=S)Nc1ccc(Br)cc1)C(Cl)(Cl)Cl` (stereo unspecified), the inhibition in experiment [1] is -5%; in experiment [2], 3%. The growth inhibition in experiment [3] was 93% (active). Besides, the outcome in experiment [4], in experiment [5], in experiment [6] and in experiment [7] was inactive.
For the compound `Cc1cc2c(cc1C(F)(F)F)N(C(=O)Nc1ccc(C(=O)NCCN3CCCC3)cc1)CC2`, the inhibition in experiment [1] was 10%; in experiment [2], 3%. The growth inhibition in experiment [3] was 100% (active). Besides, the result in experiment [4], in experiment [5], in experiment [6] and in experiment [7] was inactive.
Consider `Clc1cccc(C=NNc2ccnc3cc(Cl)ccc23)c1`, for which the inhibition in experiment [2] was -4%. Besides, the outcome in experiment [4], in experiment [5], in experiment [6] and in experiment [7] was inactive.
For `COc1cc2c(cc1C(F)(F)F)N(C(=O)Nc1ccc(Br)cn1)CC2`, the inhibition was 16% in experiment [1] and -3% in experiment [2]. Besides, the growth inhibition in experiment [3] was 97% (active). The result in experiment [4], in experiment [5], in experiment [6] and in experiment [7] was inactive.
For the compound `O=C(Nc1cccc(Cl)c1)c1cc2ccccc2cc1O`, the figures for the inhibition in experiment [1] and in experiment [2] were 4% and -8%, respectively. In experiment [3], the growth inhibition is 97% (active). Moreover, the result in experiment [4], in experiment [5], in experiment [6] and in experiment [7] was inactive.
As for `O=C(O)c1ccc(-c2cnc3ccc(NC4CCC(O)CC4)nn23)cc1` (stereo unspecified), the growth inhibition in experiment [8] was 90% (active); in experiment [3] it was 98% (active). For the same compound, the inhibition was 9% in experiment [1] and 3% in experiment [2]. The outcome in experiment [4], in experiment [5] and in experiment [7] was inactive.
With `N#Cc1ccc(C(=O)Nc2cc(-c3cccc(O)c3)cc3[nH]ncc23)cc1`, the growth inhibition was 79% (active) in experiment [8] and 90% (active) in experiment [3]. The inhibition was 15% in experiment [1] and -1% in experiment [2]. In addition, the result in experiment [4], in experiment [5] and in experiment [6] was inactive.
On to `N=C(N)c1nc2ccccc2s1`, for which the inhibition in experiment [1] was 1%; in experiment [2] it was -1%. For the same compound, the growth inhibition in experiment [3] was 87% (active). The outcome in experiment [4], in experiment [5], in experiment [6] and in experiment [7] was inactive.
As for `Cc1cccc(Cn2ccc3c(N)nc(N)nc32)c1`, the inhibition in experiment [2] was 5%. Besides, the growth inhibition in experiment [3] was 82% (active). Also, the result in experiment [4], in experiment [5], in experiment [6] and in experiment [7] was inactive.
